Results reported in PubChem BioAssay AID938 (National Center for Advancing Translational Sciences (NCATS), 2007).
“And” between values parts separate entries of the source, which are not always exact repeats. Identical values can stand only once. Screen size: about 73,000 compounds; about 1,800 (2.5%) were called active. A call without a number means that no potency is given here. Inconclusive results (about 13%) are left out. Calls follow the shape of the dose curve; as a rule, active = well fitted activation curve with a large enough effect; inconclusive = small, poorly fitted or top-dose-only effect; inactive = no such curve, though single readings can be large or run the other way. This excerpt belongs to a sample that is enriched for actives.
Potency is read from the fitted curve at half-maximal effect.

Test: qHTS Assay for Agonists of the Thyroid Stimulating Hormone Receptor: Activators of Intracellular cAMP Concentrations in Parental HEK 293; also: nearly all actives have a fitted effect of over 55% in size
Conditions: parental HEK293 CNG cAMP sensor, membrane potential fluorescence; series mostly up to 57.1 µM
Summary of the method: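 Parental HEK 293 cells stably expressing a modified CNG channel (no TSHR) report cAMP rise as membrane depolarization. Membrane potential dye with 100 uM RO 20-1724 was loaded for 60 min at room temperature, then compound added for 30 min; fluorescence read at 590 nm.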
In the case of `CCCCCCCCCCCC(=O)O[C@H](CC(=O)O)C[N+](C)(C)C`, the Potency is reported as “inactive”. For `O=C(c1csnn1)N1CCC2(CC1)CN(c1ncccn1)C2`, the Potency was “inactive”. In the case of `Cc1cccc2cc(CN(Cc3cccs3)C(c3nnnn3C3CCCC3)C(C)C)c(=O)[nH]c12` (configuration not stated), the Potency is reported as “inactive”. For `O=P(O)(CN1CCCCC1)CN1CCCCC1`, the Potency was “inactive”. In the case of `CCCCOC(=O)NCN1C(=O)C2C3C=CC(C3)C2C1=O` (configuration not stated), the Potency is reported as “inactive”. In the case of `CCOC(=O)c1[nH]c2c(c1C)C(=O)CC(c1ccc(N(C)C)cc1)C2` (configuration not stated), the Potency is reported as “inactive”. With `CCCn1c(C)nc2c(NCCCCN(CC)CC)nc(C)nc21` the Potency was “inactive”. For `CCCn1c(C(O)c2cc(OC)ccc2OC)nc2ccccc21` (configuration not stated), the Potency was “inactive”. For `CCc1ccc(NC(=O)CSc2nnc(-c3cnccn3)n2Cc2ccco2)cc1`, the Potency was “inactive”. With `O=C(CSc1nnc(-c2ccco2)n1CC1CCCO1)c1ccccc1` (configuration not stated) the Potency was “inactive”. For `O=C1OCCC=C1[C@@H](O)CCc1ccccc1`, the activation was -4.2% [at 11.4 µM] (inactive). For `CCOC(=O)c1cc2occc2n1CC(=O)N1CCN(C(=O)c2ccco2)CC1`, the Potency was “inactive”. In the case of `COc1ccc(C(C(O)C(=O)c2c[nH]c3ccccc23)N2CCN(c3ccccc3)CC2)cc1` (configuration not stated), the Potency is reported as “inactive”. With `CC(=O)OCC(=O)[C@@]1(O)CC[C@@H]2[C@H]3CCC4=CC(=O)C=C[C@]4(C)[C@]3(F)[C@@H](O)C[C@@]21C` the activation was -1.34% [at 25.6 µM] (inactive). With `CN1CCC(CNC(=O)c2ccc(-n3c(=O)c(=O)[nH]c4ccccc43)cc2)CC1` the Potency was “inactive”. In the case of `CN1CCc2nc(-c3ccccc3)c(-c3ccccc3)cc2C1`, the activation is reported as 0.173% [at 11.4 µM] (inactive). With `O=NO` the Potency was “inactive”. With `COc1ccccc1CNc1ncncc1-c1cccc(NS(C)(=O)=O)c1` the Potency was “inactive”. For `CCOC(=O)C1CCN(C(c2cc3cc(C)cc(C)c3[nH]c2=O)c2nnnn2C2CCCCC2)CC1` (configuration not stated), the Potency was “inactive”. For `CC(C)(C)n1nc2c(c1NC(=O)c1ccc(S(=O)(=O)N3CCCC3)cc1)CS(=O)C2` (configuration not stated), the Potency was “inactive”. In the case of `COC(=O)c1c(NC(=O)CSc2nc3c(c(=O)n(C)c(=O)n3C)n2C(C)C)sc(C)c1C`, the Potency is reported as “inactive”. In the case of `Cc1c2c(nc3ccccc13)-c1cccc(=O)n1C2`, the Potency is reported as “inactive”. For `CSc1nnc(CNC(=O)c2ccccc2)n1-c1ccc(F)cc1`, the Potency was “inactive”. With `O=C(Nc1nc(-c2ccc3c(c2)OCO3)cs1)c1ccncc1` the Potency was 20 µM (active). In the case of `CC1(C)CC(=O)C=C(NCCCNC2CCCCC2)C1`, the Potency is reported as “inactive”. For `CCCc1nc2ccccc2c(=O)n1NC(=O)c1c(O)c2ccccc2[nH]c1=O`, the Potency was “inactive”. For `O=C(CC(Cc1ccccc1)C(=O)O)NCCc1ccc2c(c1)OCO2` (configuration not stated), the Potency was “inactive”. For `Cc1ccc(Cn2c(NC(=O)c3ccco3)nc3ccccc32)cc1`, the Potency was 25.1 µM (active). With `Cc1cc(C)n(-c2nc(SCC(=O)N3CCCC3)c3c4c(sc3n2)CCCC4)n1` the Potency was “inactive”. In the case of `C[C@H]1CC[C@H](C(=O)O)N[C@@H]1c1ccc(C#Cc2ccccc2)cc1`, the activation is reported as 0.689% [at 11.4 µM] (inactive). In the case of `CCSC(C)CC1C/C(=N/O)c2c(C)noc2C1` (configuration not stated), the Potency is reported as “inactive”. For `Cc1ccnc(N)c1`, the Potency was “inactive”. For `Cc1ccc2c(c1)c1ncn(CCC3=CCCCC3)c(=O)c1n2C`, the Potency was “inactive”. For `CN(C(=O)CSc1nnnn1-c1ccccc1)C1CCCCC1`, the Potency was “inactive”. With `S=c1c2[nH]cnc2ncn1CCSc1ncnc2nc[nH]c12` the activation was -1.69% [at 11.4 µM] (inactive). In the case of `COC(=O)c1ccc(COC(=O)c2c(C)nn(Cc3ccccc3Cl)c2Cl)o1`, the Potency is reported as 15.8 µM (active). For `CC(C)(C)c1ccc(OC2C=CC(C#Cc3ccccc3)OC2CO)cc1` (configuration not stated), the activation was 12.6% [at 11.4 µM] (inactive). For `C1CCC2OC2C1` (configuration not stated), the Potency was “inactive”. In the case of `COC(=O)C1=C(C)N(Cc2ccccc2)C2=C3C(=O)N(c4ccccc4)C(=O)C3[C@@](O)(C(=O)OC)C(=O)N2C1c1ccccc1` (some centres not stated), the activation is reported as 9.18% [at 11.4 µM] (inactive) and 2.67% [at 11.4 µM] (inactive). With `CCCCn1c(SCC(=O)NCC2CCCO2)nc2ccc(N3CCOCC3)cc2c1=O` (configuration not stated) the Potency was “inactive”. With `Cc1ccc(N(CC(O)CN2CCCC2)S(=O)(=O)c2ccccc2)cc1` (configuration not stated) the activation was 9.44% [at 11.4 µM] (inactive). For `Cc1cccc(CC(=O)Nc2c3c(nn2-c2cccc(Cl)c2)CS(=O)C3)c1` (configuration not stated), the Potency was 10 µM (active). For `CCC(C)(C)n1nnnc1C(c1cccs1)N1CCN(Cc2ccccc2)CC1` (configuration not stated), the Potency was 12.6 µM (active). With `CCC(c1nnnn1Cc1ccco1)N(Cc1cc2cc(OC)ccc2[nH]c1=O)C1CCCCC1` (configuration not stated) the Potency was 10 µM (active). In the case of `C/C(=C\C(=O)c1ccccc1)Nc1cccc(O)c1`, the activation is reported as 5.02% [at 11.4 µM] (inactive). For `Cc1ccccc1-c1nc(N(C)Cc2ccco2)c2ccccc2n1`, the Potency was 25.1 µM (active). For `CCCn1c(-c2ccc(F)cc2)nc2c(NCC3CCCN3CC)nc(C)nc21` (configuration not stated), the Potency was 15.8 µM (active). In the case of `O=C(Nc1cccc(NC(=O)N2CCN(c3ccccc3)CC2)c1)N1CCN(c2ccccc2)CC1`, the Potency is reported as “inactive”. With `C[C@@H]1O[C@@H](O[C@@H]2[C@@H](O)[C@H](OCCc3ccc(O)c(O)c3)O[C@H](CO[C@@H]3O[C@H](CO)[C@@H](O)[C@H](O)[C@H]3O)[C@H]2OC(=O)/C=C/c2ccc(O)c(O)c2)[C@H](O)[C@H](O)[C@H]1O` the Potency was “inactive”. With `CCC[C@H]1C(=O)N2C(N(C)C)=Nc3ccc(C)cc3N2C1=O` the Potency was “inactive”. In the case of `CCC(c1nnnn1C1CCCC1)N1CCN(C(=O)c2ccco2)CC1` (configuration not stated), the Potency is reported as “inactive”. In the case of `COc1ccc(CN2CC(C(=O)NCCN3CCN(c4ccccc4F)CC3)CC2=O)cc1` (configuration not stated), the Potency is reported as “inactive”. With `COc1cccc(C(=O)Nc2c3c(nn2-c2cccc(C)c2C)CS(=O)(=O)C3)c1OC` the Potency was “inactive”. With `O=C(CSc1nnc(-c2cccs2)n1-c1ccccc1)NCc1ccco1` the Potency was “inactive”. With `Cc1ccc(C)c(N2CCN(C(=O)CCc3nc4ccccc4[nH]3)CC2)c1` the Potency was “inactive”. With `O=C(c1ccco1)N1CCN(C(=O)C2c3ccccc3Oc3ccccc32)CC1` the Potency was “inactive”. In the case of `CC(C)(C)c1cc(CN2CCN(CCC#N)CC2)cc(C(C)(C)C)c1O`, the Potency is reported as 7.94 µM (active). With `CO[C@H]1COC(=O)[C@@H](OCc2ccccc2)/C=C\[C@H](C)[C@@H](OC)COC(=O)[C@H](OCc2ccccc2)/C=C\[C@@H]1C` the activation was -2.98% [at 11.4 µM] (inactive). For `CN(Cc1ccco1)c1cc(-c2ccccc2C(F)(F)F)ncn1`, the Potency was “inactive”. With `Cc1cccc(C2c3c(n(C)c(=O)n(C)c3=O)N=C3c4ccccc4C(=O)C32)c1` (configuration not stated) the Potency was “inactive”. With `CCOC(=O)[C@]1(C(/C=C/c2ccco2)NC(=O)OC)CCCC1=O` (some centres not stated) the activation was 0.322% [at 11.4 µM] (inactive). In the case of `CCC/C=C(\CCC)C(NC(=O)Cc1ccccc1)c1ccc(C(=O)OC)cc1` (configuration not stated), the Potency is reported as 15.8 µM (active). With `CCc1ccc2oc(=O)cc(CN3CCCCC3C)c2c1` (configuration not stated) the Potency was 25.1 µM (active). For `CCCC[C@@H]1C[C@H]1C(NC(=O)c1ccco1)c1ccc(C(=O)OC)cc1` (some centres not stated), the Potency was 25.1 µM (active). For `Cc1ccc(-c2nn(CC(C)(C)C)c3ncnc(N)c23)cc1`, the Potency was “inactive”. For `CCC(=O)Nc1ccccc1N1CCN(S(C)(=O)=O)CC1`, the Potency was “inactive”. In the case of `O=C(NCc1ccco1)c1cc(-c2cccnc2)nc2ccc(Cl)cc12`, the Potency is reported as 31.6 µM (active). In the case of `O=C(c1cccc(F)c1)N1CCC2(CC1)CCN(c1ccccc1)CC2`, the Potency is reported as “inactive”. For `O=C(O)CSCc1nc2ccccc2s1`, the Potency was “inactive”. With `Cn1cccc1C(=O)N1CCC[C@@]2(CCN(Cc3nccs3)C2)C1` the Potency was “inactive”. With `Cc1noc(C)c1CSc1nc2cc(S(=O)(=O)N3CCOCC3)ccc2o1` the Potency was “inactive”. In the case of `COc1ccccc1-c1nc(NCCNC(C)=O)c2ccccc2n1`, the Potency is reported as “inactive”. In the case of `O=C(NC(=O)c1ccc(Cl)c(Cl)c1)OC1CCS(=O)(=O)C1` (configuration not stated), the Potency is reported as “inactive”. With `CC1CCCCN1CC(=O)NCc1ccc2c(c1)OCO2` (configuration not stated) the Potency was “inactive”. With `NS(=O)(=O)c1cc(C(=O)O)c(Cl)c([N+](=O)[O-])c1Cl` the activation was -3.67% [at 11.4 µM] (inactive). In the case of `COc1nc(OC)nc(N(C)CCO)n1`, the Potency is reported as “inactive”. For `Cc1cc(C)c(C#N)c(SCc2ccc3c(c2)OCO3)n1`, the Potency was 20 µM (active). In the case of `O=C(CC1N=C2c3ccccc3N=C(SCc3ccccc3Cl)N2C1=O)NCc1ccco1` (configuration not stated), the Potency is reported as 15.8 µM (active). For `CC(C)C(NC(=O)OCc1ccccc1)C(=O)OCC(=O)N1C(C)CCCC1C` (configuration not stated), the Potency was “inactive”. With `O=C(CC1CCCCC1)Nc1c2c(nn1-c1ccc(F)cc1)CS(=O)(=O)C2` the Potency was 15.8 µM (active). For `Cc1ccc(C(=O)Nc2ccccc2C(=O)NC2CCCCC2)cc1S(=O)(=O)N1CCOCC1`, the Potency was 15.8 µM (active). With `CCOC(=O)c1sc(NC(=S)n2cc(C)cn2)c(C(=O)OCC)c1C` the Potency was “inactive”. In the case of `O=C(CSc1nnc(-c2ccccc2)o1)N1CCOCC1`, the Potency is reported as “inactive”. With `Cc1cc(NC(=O)CN2CCCCC2C)nc2c1c(=O)oc1ccccc12` (configuration not stated) the Potency was “inactive”. For `CNc1nc(-c2ccccc2OC)nc2ccccc12`, the Potency was “inactive”. In the case of `CC(C)c1ccc2c([Si](C)(C)C)c3c(nc2c1)-c1cccc(=O)n1C3`, the Potency is reported as “inactive”. With `Cc1ccc(C(=O)N2CCN(C3CCCCC3)CC2)s1` the Potency was “inactive”. In the case of `Cc1ccccc1NC(=O)CNc1ccccc1N1CCCCC1`, the Potency is reported as “inactive”. With `CCc1ccc(-c2nnn(Cc3nn[nH]n3)n2)cc1` the Potency was “inactive”. For `O=C(c1cc(C(F)(F)F)cc(C(F)(F)F)c1)N1CCC2(CCCN(c3ccccn3)C2)CC1`, the Potency was 25.1 µM (active). For `O=C(Nc1c(-c2ccccc2)nc2c(Br)cc(Br)cn12)c1ccco1`, the Potency was 20 µM (active). For `CCCOc1ccccc1C1CC(=O)Nc2cc3c(cc21)OCO3` (configuration not stated), the Potency was 7.94 µM (active).
